# Laboratory results as given in PubChem BioAssay (Tox21).
# Records with an inconclusive call do not appear. Where a call stands in place of a potency, no number is given. Activity calls are given as the source filed them. Calls follow the shape of the dose curve; as a rule, active = well fitted cell-killing curve with a large enough effect in the repeat runs; inconclusive = weak or mixed curves; inactive = flat fitted curve, though single readings scatter.
# Assay: qHTS assay to identify small molecule antagonists of the TGF-beta/Smad signaling pathway - cell viability counter screen (AID 1346824); also: nearly all actives have a fitted effect of over 50% in size
# Conditions: SBE-bla HEK293T viability, CellTiter-Glo luminescence; series mostly up to 76.8 µM
# From the text: U.S. Tox21 Program National Center for Advancing Translational Sciences [NCATS] NIH Chemical Genomics Center [NCGC] U.S. Environmental Protection Agency [EPA] National Institutes of Environmental Health Sciences [NIEHS] National Toxicology Program [NTP] U.S. Food and Drug Administration [FDA] Tox21 Assay Overview: Transforming growth factor beta (TGF-beta) superfamily consists of a large number of structurally related dimeric proteins that act as hormones or local mediators in regulating a wide range of biological functions. This superfamily includes TGF-betas themselves, the bone morphogenetic proteins (BMPs) and the activins. These ligands induce oligomerization of serine/threonine receptor kinases and phosphorylate the cytoplasmic signaling molecules of Smad protein family. CellSensor SBE-bla HEK 293T cell line (Life Technologies, Carlsbad, CA), responsive to TGF-beta was used to screen Tox21 10K compound library for identification of agonists/antagonists of the Smad signaling pathway. This cell line contains a beta-lactamase reporter gene under control of the Smad binding element (SBE) stably integrated into HEK 293T cells. Also cytotoxicity of the compounds was tested in parallel by measuring the cell viability using CellTiter-Glo assay system in the same wells.
# Tox21 Assay Protocol Summary: SBE-bla HEK 293T cells were dispensed at 4,000/well in 5 uL of assay medium into black wall/clear-bottom 1536-well plates using a Multidrop Combi (ThermoFisher Scientific, Waltham, MA) dispenser. After the assay plates were incubated at 37 C and 5% CO2 for an overnight, 23 nL of compounds dissolved in DMSO, positive controls or DMSO only was transferred to the assay plate by a Pintool station (Kalypsys, San Diego, CA). Compound transfer was followed by the addition of 1 uL of 0.25 ng/mL TGF-beta1 or assay buffer using two separate tips of Flying Reagent Dispenser (FRD, Aurora Discovery, San Diego, CA). The assay plates were incubated at 37 C and 5% CO2 for 5 hr. One uL of LiveBLAzer B/G FRET substrate (Life Technologies) was added using a Flying Reagent Dispenser (FRD, Aurora Discovery, San Diego, CA) and the plates were incubated at room temperature for 2 hr. Fluorescence intensity (405 nm excitation, 460 nm and 530 nm emissions) was measured using an Envision plate reader (PerkinElmer, Shelton, CT). For cytotoxicity read, 4 uL of CellTiter-Glo reagent (Promega Corporation, Madison, WI) was added to each well of the assay plates using FRD. After 30 min incubation at room temperature, the luminescence intensity was measured using ViewLux plate reader (PerkinElmer).
row,Compound,Potency
1,CCOC(=O)C(C)Oc1ccc(Oc2cnc3cc(Cl)ccc3n2)cc1 (stereo not given),inactive
2,Cc1ccc(/C(=C\CN2CCCC2)c2ccccn2)cc1,inactive
3,Nc1ccc2c(O)cc(S(=O)(=O)O)cc2c1,inactive
4,c1ccc2ncccc2c1,inactive
5,NCCN,inactive
6,c1ccc2c(c1)ccc1cc3c(ccc4ccccc43)cc12,inactive
7,Clc1ccc(Sc2cc(Cl)c(Cl)cc2Cl)cc1,inactive
8,CCCCCC1C(=O)CCC1CC(=O)OC (stereo not given),inactive
9,O=C(O)c1ccc(O)cc1,inactive
10,CCCCCCCCCCCCCO,inactive
11,C=CC(C)(O)CCC=C(C)C (stereo not given),inactive
12,[Na+],inactive
13,CN(C)C,inactive
14,CC1=CC(C)(C)Nc2ccccc21,inactive
15,Cc1ccc(C(C)(C)C)cc1,inactive
16,COC(=O)C(C)Oc1ccc(Oc2ncc(C(F)(F)F)cc2Cl)cc1 (stereo not given),inactive
17,CC(=O)O[C@]1(C(C)=O)CC[C@H]2[C@@H]3C=C(C)C4=CC(=O)CC[C@]4(C)[C@H]3CC[C@@]21C,inactive
18,CN(C)/N=N/c1nc[nH]c1C(N)=O,inactive
19,FC(F)(F)C(Cl)Br (stereo not given),inactive
20,O=C(O)COCCN1CCN(C(c2ccccc2)c2ccc(Cl)cc2)CC1 (stereo not given),inactive

row,Compound,Potency
1,CC(=O)Oc1c(C)c(C)c2c(c1C)CC[C@@](C)(CCC[C@H](C)CCC[C@H](C)CCCC(C)C)O2,inactive
2,CC(C)(Oc1ccc(Cl)cc1)C(=O)O,inactive
3,C/C=C/C(=O)N(CC)c1ccccc1C,inactive
4,CCCN1C=CN(C)C1,inactive
5,O=C1CCc2ccccc2O1,inactive
6,COCCOCCOCCO,inactive
7,COC(=O)CC(=O)OC,inactive
8,CC/C(=C(/CC)c1ccc(O)cc1)c1ccc(O)cc1,inactive
9,CC(C)=CCO,inactive
10,NCCOCCO,inactive
11,CN1CCOCC1,inactive
12,[O-]/[N+](=N\O)c1ccccc1,inactive
13,O=C(O)c1cc(=O)[nH]c(=O)[nH]1,inactive
14,C=CCCCCCCCCCC,inactive
15,Cc1ccc(C(C)(C)C)c(O)c1,inactive
16,CC/C=C\C/C=C\C/C=C\CCCCCCCC(=O)O,inactive
17,OC[C@@H](O)[C@@H](O[C@@H]1O[C@H](CO)[C@H](O)[C@H](O)[C@H]1O)[C@H](O)[C@@H](O)CO,inactive
18,C=CCOC(=O)C(=C)C,inactive
19,CC(=O)Oc1ccc(C(c2ccc(OC(C)=O)cc2)c2ccccn2)cc1,inactive
20,CCCOCCO,inactive
